Source: PubChem BioAssay
CD40 NFkB inh: CD40 pathway inhibition in BL2 cells. BL2 NF-kB luciferase reporter, CD40L-induced, 4 h. AID 1053188. inhibition, % at 10 µM. actives 0.94% (n = 83,000);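 active = mean inhibition of at least 50% with a set share of replicates also reaching that level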
Hits are given with their value; . = inactive; ! = not active in a repeat; [ ] = another dose, or the depositor's remark. Only a selection was taken, and hits are over-represented in it overall.

SMILES	CD40 NFkB inh
O=C(C[C@H]1C[C@@H]2c3cc(NC(=O)C4CCOCC4)ccc3O[C@@H]2[C@H](CO)O1)NCc1cc(F)ccc1F	.
CCC(=O)N1[C@@H]2Cn3c(ccc(-c4ccccc4)c3=O)[C@H]1[C@@H](C(=O)N1CCc3ccccc3C1)[C@@H]2CO	.
COc1ccccc1C#Cc1ccc([C@H]2[C@@H](CO)N3CCCCN(CCC(F)(F)F)C[C@H]23)cc1	.
C[C@H]1CN([C@@H](C)CO)C(=O)c2c(c3ccccc3n2C)-c2ccccc2CO[C@@H]1CN(C)C(=O)Cc1ccccc1	.
N#C[C@@H]1[C@@H](c2ccc(C#Cc3cccc(F)c3)cc2)[C@@H](CO)N1C(=O)C1CC1	.
Cc1ccc(S(=O)(=O)N(C)C[C@H]2OCc3cnnn3CCCC(=O)N([C@@H](C)CO)C[C@@H]2C)cc1	.
CCCNC(=O)N1[C@H](CO)[C@H](c2ccc(-c3cccc(OC)c3)cc2)[C@@H]1C#N	68[25 µM]
Cc1ccc(S(=O)(=O)NCC(=O)OCc2cc(=O)oc3cc(C)ccc23)cc1	.
COc1ccccc1C#Cc1ccc([C@@H]2[C@@H](C#N)N(C(=O)C3CC3)[C@H]2CO)cc1	.
CCCNC(=O)N1[C@H](CO)[C@H](c2ccccc2)[C@H]1CNC(=O)c1cccc(F)c1	.
O=C1CCCN1c1ccc(S(=O)(=O)Nc2ccc3c(c2)OCCO3)cc1	.
N#C[C@@H]1[C@@H](c2ccc(C#Cc3cccc(F)c3)cc2)[C@@H](CO)N1C(=O)C1CCCC1	.
Cn1cccc1C(=O)OCC(=O)NCc1ccc2c(c1)OCO2	.
Cc1ccc(S(=O)(=O)NC(C(=O)Oc2cc3oc(=O)cc(C)c3cc2Cl)C(C)C)cc1 (centres undefined)	29
CCCN1[C@@H]2Cn3c(ccc(-c4cccc(F)c4)c3=O)[C@H]1[C@@H](C(=O)N(C)C)[C@@H]2CO	.
CCCNC(=O)N1[C@H](CO)[C@H](c2ccc(/C=C/c3ccccc3)cc2)[C@@H]1C#N	66[25 µM]
O=C1NC2c3c(Cl)sc(Cl)c3C(=O)C2O1 (centres undefined)	56
O=C(COC(=O)c1ccco1)Nc1ccc2c(c1)OCCO2	.
O=C(OCC(=O)N1CCN(c2ccccc2)CC1)c1ccccc1NCCO	35
CNC[C@H]1Oc2ncc(-c3cncnc3)cc2C(=O)N([C@H](C)CO)C[C@@H]1C	.
Cc1cc(C)nc(NC(N)=NCCc2ccccc2)n1	.
COc1ccc(S(=O)(=O)N(C)C[C@H]2Oc3ccc(NC(=O)Nc4ccc(C(F)(F)F)cc4)cc3C(=O)N([C@@H](C)CO)C[C@H]2C)cc1	61[25 µM]
CN(C)C(=O)c1ccc(-c2ccc3c(c2)[C@H]2[C@H](CCN2C(=O)C2CCC2)[C@H](CO)N3C)cc1	.
Cc1cccnc1NCc1ccc(O)c2ncccc12	59
O=C([C@@H]1[C@@H](CO)[C@@H]2Cn3c(ccc(-c4ccc(F)cc4)c3=O)[C@H]1N2)N1CCCCC1	.
SMILES	CD40 NFkB inh
O=C(NC1=NCCS1)c1ccc(N2CCCC2=O)cc1	.
O=C(O)c1cc(-c2ccccc2)nc2ccccc12	.
N#C[C@H]1[C@H](c2ccc(C#Cc3ccc(F)cc3)cc2)[C@H](CO)N1C(=O)C1CC1	.
CNS(=O)(=O)c1ccc(C)cc1	.
COc1cccc(CNC(=O)[C@H]2[C@H](CO)[C@H]3Cn4c(cccc4=O)[C@@H]2N3C(=O)C2CCCCC2)c1	.
O=C(Nc1ccccc1F)N1CC(=O)N2[C@H](C1)[C@@H](c1ccc(-c3cccnc3)cc1)[C@@H]2CO	.
CC(C)Cc1nnc(NC(=O)c2cc3c(s2)CCC3)s1	.
C/C=C/c1ccc([C@H]2[C@@H](CN(C)S(C)(=O)=O)N(C(C)=O)[C@H]2CO)cc1	.
CCS(=O)(=O)N1Cc2ccccc2CC1C(=O)Nc1nc2ccccc2[nH]1 (centres undefined)	.
O=[N+]([O-])c1ccc(S(=O)Cc2ccccc2)c([N+](=O)[O-])c1 (centres undefined)	106
CCOC(=O)c1cc2c(ccn2C)n1Cc1ccc(Cl)cc1	.
Cc1cc(=O)oc2cc(OC(C)C(=O)N3CCOCC3)c(Cl)cc12 (centres undefined)	.
CCCNC(=O)N1[C@H](C#N)[C@@H](c2ccc(-c3ccc(C(=O)N(C)C)cc3)cc2)[C@@H]1CO	.
O=C(/C=C\Nc1ccccc1Br)c1ccc2c(c1)OCO2	57
CCCNC(=O)N1[C@H](CO)[C@H](c2ccccc2-c2cccc(OC)c2)[C@@H]1C#N	.
OC(CCN1CCC2CCC(C2)C1)c1ccc(Br)cc1 (centres undefined)	.
N#Cc1ccc(-c2ccc(C3[C@@H]4CN(C(=O)C5CC5)C[C@H]3N4)cc2)cc1 (some centres undefined)	63!
COCC(=O)Nc1ccc2c(c1)[C@H]1C[C@@H](CC(=O)N[C@@H](C)c3ccccc3)O[C@@H](CO)[C@H]1O2	.
CC(C)(C)n1ncc2c(=O)n(CC(=O)NCc3ccc(F)cc3)cnc21	.
C[C@H]1CN([C@@H](C)CO)C(=O)c2ccccc2-c2ccccc2CO[C@@H]1CN(C)C(=O)c1cc(Cl)cc(Cl)c1	.
Cc1cc(C)nc(NC(N)=NCCc2c[nH]c3ccccc23)n1	66
C[C@@H]1CN([C@@H](C)CO)C(=O)CCCn2cc(nn2)CO[C@@H]1CN(C)C(=O)Nc1ccnc(N2CCOCC2)c1	.
CO[C@@H]1CN(C)C(=O)c2ccc(NC(=O)C3CCCC3)cc2OC[C@H](C)N(CC2CC2)C[C@@H]1C	.
C[C@@H]1CN([C@@H](C)CO)C(=O)c2cccc(NC(=O)C3CCOCC3)c2O[C@@H]1CN(C)Cc1ccncc1	.
N#Cc1cccc(-c2ccc3c(c2)[C@H]2[C@H](CCN2S(=O)(=O)c2ccc(F)cc2)[C@H](CO)N3)c1	.
SMILES	CD40 NFkB inh
CCOC(=O)N(C)C[C@H]1OCc2ccccc2-c2c(n(C)c3ccccc23)C(=O)N([C@@H](C)CO)C[C@H]1C	.
O=C(C[C@@H]1C[C@H]2c3cc(NC(=O)Nc4ccccc4)ccc3O[C@H]2[C@@H](CO)O1)NCCN1CCCCC1	.
COC(=O)[C@@H]1[C@@H](CO)[C@@H]2Cn3c(ccc(-c4cccnc4)c3=O)[C@@H]2N1Cc1cccc(F)c1	.
O=C(C1CCCC1)N1CC(=O)N2[C@@H](CO)[C@@H](c3ccc(-c4ccccc4F)cc3)[C@@H]2C1	.
CCS(=O)(=O)N1[C@H](C#N)[C@@H](c2ccc(C#Cc3ccccc3F)cc2)[C@H]1CO	.
COc1ccc(-c2ccc(C(=O)C3CC3)cc2)cc1	.
CCN1/C(=C/c2sc(-c3ccccc3C)c[n+]2C)Sc2ccccc21	68
O=C(Cc1ccccn1)N[C@H]1C=C[C@@H](CC(=O)N2CCCCC2)O[C@@H]1CO	.
CC1CC(C)(C)Nc2ccc(OC(=O)c3ccco3)cc21 (centres undefined)	68
CCCC(C)Sc1nc2c([nH]1)c(=S)n(C)c(=O)n2C (centres undefined)	93
c1ccc2nc(-c3nc4ccccc4o3)ccc2c1	82
C[C@@H](NC(=O)C[C@@H]1C[C@@H]2c3cc(NC(=O)NC4CCCC4)ccc3O[C@@H]2[C@@H](CO)O1)c1ccccc1	.
CO[C@@H]1CN(C)C(=O)c2ccc(NC(=O)Nc3cccc(Cl)c3)cc2OC[C@H](C)N(C(=O)Nc2c(C)noc2C)C[C@@H]1C	.
c1ccc2c(c1)Sc1ccccc1-n1cnnc1-2	.
CCCC#Cc1ccc2c(c1)[C@@H]1[C@@H](CCN1S(=O)(=O)c1cn(C)cn1)[C@@H](CO)N2	.
O=C(Cc1ccccn1)N1CC(=O)N2[C@@H](CO)[C@@H](c3ccc(C#CC4CCCC4)cc3)[C@@H]2C1	.
N#C[C@@H]1[C@@H](c2ccc(-c3cccc(F)c3)cc2)[C@H](CO)N1C(=O)NC1CCCC1	.
